# Hits are enriched below; roughly 19% of the tested compounds scored in any of these assays.
# HT1080NT lethal: kills 2HG-producing HT-1080-NT fibrosarcoma cells; HT-1080-NT fibrosarcoma viability, CellTiter-Glo ATP luminescence, 48 h; Potency, µM (doses to about 46.1 µM), most hits filed as cytotoxic; 360,000 compounds, 1.6% hits; AID 686970;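 also: NT is the 2HG producing partner of a matched IDH1 knockdown line; nearly all actives have a fitted effect of over 55% in size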
#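 750 cells/well, RPMI + 5% FBS; 2 h settle, compound pin-transfer, 48 h at 37 degrees C. CellTiter-Glo 10 min RT, luminescence. Normalized to DMSO and media-only wells.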
# IL-1B inflam inh: blocks inflammasome-driven IL-1 beta release. THP-1 LPS/ATP IL-1B secretion, AlphaLISA, 16 h; hits give low values. AID 743279. 360,000 compounds, 4.7% hits. activity change, % at 57.5 µM; in the data active = activity change below about -50%; inconclusive = mostly about -30% to -49%
#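 Secreted IL-1B measured by AlphaLISA bead assay after 16 h compound exposure of THP-1 cells; compounds (final up to 57.5 uM) added 1 h before LPS (250 ng/mL) and ATP (1.25 mM) stimulation; lower signal means less secretion.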
# TDP1 cell CPT: DT40-hTDP1 cell growth loss with CPT; chicken DT40 Tdp1-/-;hTDP1 cells + 20 nM CPT, ATP luminescence, 48 h; 420,000 compounds, 12% hits; Potency, µM (series often up to 46.2 µM), actives largely listed as inhibitors; also: nearly all actives have a fitted effect of over 55% in size
#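 Cell growth measured by CellTiter-Glo luminescence after a minimum 48 h, 37 C compound exposure with 20 nM CPT in Tdp1-knockout DT40 cells stably expressing hTDP1, seeded 400/well; qHTS titration format.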
# HT1080 IDH1KD tx: kills HT-1080 cells with IDH1 knockdown. 360,000 compounds, 2% hits. AID 686971. Potency, µM (top dose mostly 46.1 µM), hits mostly cytotoxic. HT-1080 IDH1 knockdown viability, ATP luminescence, 48 h
#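 After a 2 h attachment period, IDH1KD HT-1080 cells took pin-transferred compound for 48 h at 37 °C; ATP-based luminescence after 10 min room-temperature reagent incubation reported viability.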
# TDP1 cell noCPT: qHTS for Inhibitors of human tyrosyl-DNA phosphodiesterase 1 (TDP1): qHTS in cells in absence of CPT; DT40 Tdp1-/- hTDP1 cells, no CPT, ATP luminescence, 48 h; Potency, µM (top dose mostly 46.2 µM), most hits filed as inhibitors; 420,000 compounds, 15% hits; also: nearly all actives have a fitted effect of over 55% in size
#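 Growth kinetics read by CellTiter-Glo luminescence after ≥48 hr at 37 °C. Cells: DT40 Tdp1-/- stably carrying human TDP1, 400 per well, compound exposure in the absence of CPT (DMSO vehicle).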
# Numbers stand for hits; 0 = inactive; ? = inconclusive; - = not tested or not shown; [ ] = remark or other dose. Unless noted, calls follow the shape of the dose curve; as a rule, active = well fitted curve in the direction sought with a large enough effect; inconclusive = small, poorly fitted or top-dose-only effect, or another doubt; inactive = no such curve, though single readings can be large; an effect the other way counts as inactive or inconclusive.
SMILES,HT1080NT lethal,IL-1B inflam inh,TDP1 cell CPT,HT1080 IDH1KD tx,TDP1 cell noCPT
Cc1cc(NCc2ccccc2)nc(-c2ccccc2O)n1,0,0,?,0,?
CCCn1nc(C(=O)NNC(=O)CSC(C)C(=O)Nc2cc(C)on2)c2ccccc2c1=O (stereo not given),0,0,0,0,0
CCN(C(=O)c1oc2ccc(S(=O)(=O)N3CCCCCC3)cc2c1C)c1ccccc1,-,-,23.1µM,-,14.6µM
O=C(Nc1cccnc1)c1ccc2nc(-c3ccccc3)c(-c3ccccc3)nc2c1,0,0,23.1µM,0,14.6µM
O=C(Cc1csc2nc(-c3ccc(F)cc3)cn12)NCc1ccccc1,-,-,16µM,-,?
COc1cc(/C=C2\C(=O)N(C)C(=S)N2C)ccc1O,0,0,0,0,0
CCOc1ccc(-n2c(C)c3c(C)nnc(C)c3c2C)cc1,0,0,2.91µM,0,2.06µM
COc1ccc(-c2ccc3c(c2)c(Sc2ccccc2)c(-c2ccccc2)n3C)cc1,0,0,?,0,0
CCCNC(=O)c1cc(C2CCCCN2S(=O)(=O)c2ccc(OC)cc2)on1 (stereo not given),0,0,0,0,?
CC(C)(C)c1nnc(NC(=O)c2ccc3c(c2)OCO3)s1,0,0,?,0,?
CN1CCN(c2ncc3nc(-c4cccs4)c(=O)n(Cc4cccs4)c3n2)CC1,-,-,18.4µM,-,?
Cc1ccc(CN2CCN(/N=C/c3ccc(O)c(O)c3)CC2)cc1,0,0,7.3µM,0,4.1µM
COc1ccc(NC(=S)N2CCN(Cc3ccccc3)CC2)cc1,0,0,0,0,?
CCOC(=O)C1=C(COC(=O)c2ccc(OC)c(OC)c2OC)NC(=O)NC1C (stereo not given),0,0,?,0,0
O=C(CCN1C(=O)/C(=C/c2ccccc2Cl)SC1=S)NC1CCCC1,0,?,8.2µM,0,9.2µM
CC(=O)n1cc([C@H]2C=C(C(=O)NCc3ccccc3)O[C@@H](OCc3ccc(CO)cc3)C2)c2ccccc21,0,-53,5.8µM,0,3.3µM
CN1CC=C2C(C#N)=C(N)C(C#N)(C#N)C(c3ccsc3)C2C1 (stereo not given),0,0,?,0,?
Cc1cc(CN(C)Cc2cn(C)nc2-c2ccc(Oc3ccccc3)cc2)on1,0,0,?,0,16.4µM
COc1cc(C)ccc1OCC(=O)Nc1ccccc1N1CCOCC1,0,0,0,0,?
N#Cc1nc(N2CCCC2)nc(N(c2ccccc2)c2ccccc2)n1,-,-,0,-,0
Cc1ccc(Cl)cc1N1CCN(C(=O)CCS(=O)(=O)c2ccc3c(c2)NC(=O)CO3)CC1,0,-52.9,?,0,10.3µM
COc1ccc(CN2C(=O)c3cccc4cccc2c34)cc1F,0,0,0,0,0
Clc1ccccc1-c1nc(Nc2ccccc2)nc2ccc(Br)cc12,-,-,?,-,18µM
CC(=O)NC(c1ccc(C(C)C)cc1)c1c(O)ccc2ccccc12 (stereo not given),?,-74.9,0,?,?
C=C(C)Cn1c(=O)c2c(nc3n2CCN3c2cc(C)cc(C)c2)n(C)c1=O,-,-,0,-,23µM
SMILES,HT1080NT lethal,IL-1B inflam inh,TDP1 cell CPT,HT1080 IDH1KD tx,TDP1 cell noCPT
Nc1ncnc2c1ncn2[C@@H]1O[C@H](CNS(=O)(=O)c2cc(S(=O)(=O)c3ccccc3)cs2)[C@@H](O)[C@H]1O,0,0,0,0,0
CN1CCN(S(=O)(=O)c2ccc(NS(=O)(=O)c3ccccc3)cc2)CC1,0,0,0,0,0
Cc1noc(C)c1NC(=O)Nc1ccc2c(c1)C(=O)N([C@H](C)CO)C[C@H](C)[C@@H](CN(C)S(=O)(=O)c1ccc(Cl)cc1)OCCCC[C@@H](C)O2,0,0,?,0,?
CCOC(=O)c1c(C)[nH]c(C(=O)N/N=C/c2cc([N+](=O)[O-])ccc2O)c1C,0,0,6.51µM,?,6.51µM
Cc1ccc(NC(=O)COC(=O)/C=C/c2c(C)nn(-c3ccc(F)cc3)c2Cl)cc1F,0,0,0,0,0
O=C(c1sc2ccccc2c1Cl)N(Cc1ccccc1)C1CCS(=O)(=O)C1 (stereo not given),0,0,0,0,?
CCOc1ccc(S(=O)(=O)NCCc2ccccn2)cc1,0,0,0,0,0
O=C(CSc1ncc(-c2ccccc2)[nH]1)Nc1ccc(Cl)cc1,-,-,20.6µM,-,?
O=C(OCC(=O)N1CCC(Cc2ccccc2)CC1)c1ccc(O)cc1,0,0,?,0,?
C=CCN1C=C(C(C)=O)C(=O)CC1,0,0,0,0,0
CC1=CN2C(=N)/C(=C/c3ccc(Sc4ccc(Cl)cc4)o3)C(=O)N=C2S1,?,-69,0,?,0
COc1cc(CNC(=O)c2cc(-c3cc(Cl)ccc3C)n[nH]2)cc(OC)c1,0,0,25.9µM,0,?
Cc1oc2cc3oc(=O)c(CCC(=O)NCc4ccccn4)c(C)c3cc2c1C,0,0,?,0,0
Nn1c(SCc2cccc3ccccc23)nnc1-c1ccco1,0,0,?,?,?
CCOc1ccccc1NC(=S)N1CCN(c2cccc(OC)c2)CC1,0,0,21µM,0,?
COc1cccc(CSc2nc(-c3ccccc3F)nc3c2Cc2c(CO)cnc(C)c2O3)c1,-,-,?,-,21µM
CCC1CCCCN1CCCNC(=O)c1ccc2c(c1)c(C)c(C)n2CC (stereo not given),?,0,?,?,?
OC(Cn1cnnc1)c1ccccc1 (stereo not given),0,0,0,?,?
Cc1ccc2c(=O)cc(C(=O)Nc3ccc(S(=O)(=O)N4CCCCCC4)cc3)oc2c1C,-,-,?,-,14.6µM
COc1ccc(C(c2nnnn2Cc2ccccc2)N2CCN(C/C=C/c3ccccc3)CC2)cc1 (stereo not given),?,?,?,?,14.6µM
O=S(=O)(c1cccs1)N1CCN(CC(O)COc2cccc(Br)c2)CC1 (stereo not given),0,0,20.6µM,0,?
Cc1ccccc1-n1nnnc1SCC(=O)c1c(N)n(C2CC2)c(=O)[nH]c1=O,0,0,?,0,?
CCn1cc([N+](=O)[O-])c(C(=O)Nc2nc3ccc(OC)cc3s2)n1,?,-59,0,0,0
COC(=O)CSc1ncc2c(n1)-c1ccccc1N(Cc1ccc(Cl)cc1)S2(=O)=O,-,-,0,-,0
Cc1nc(/C=C/c2ccccc2)[nH]c(=O)c1-c1ccccc1,?,0,10.3µM,0,?
O=c1c2ccccc2c(C=Nc2ccc(Cl)cn2)c(O)n1-c1cc(Cl)ccc1N1CCOCC1,0,0,?,0,1.5µM
N#Cc1c(Nc2ccccc2)s[nH]c1=O,0,?,8.2µM,0,8.2µM
Cc1ccc(NC(=O)c2ccc(F)c(S(=O)(=O)N3CCc4ccccc4C3)c2)cc1F,-,-,?,-,23µM

# Assay outcomes as filed in PubChem.
